# Compound activity from PubChem.
# Tau fibril ThT: tau fibrillization inhibition (ThT binding); P10636; Potency, µM (doses to about 57.4 µM), inactives show at the top dose activity, negative = inhibition, hits mostly inhibitors; 2.1% of 270,000 active; recombinant tau K18 P301L, heparin-induced fibrillization, ThT fluorescence; AID 1460; note: nearly all actives have a fitted effect of over 55% in size
# Target sequence (P10636 561-689 P618L limits assumed): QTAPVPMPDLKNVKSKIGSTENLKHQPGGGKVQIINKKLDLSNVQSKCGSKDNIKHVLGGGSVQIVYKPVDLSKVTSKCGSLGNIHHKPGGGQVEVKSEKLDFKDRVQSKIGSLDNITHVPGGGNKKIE
#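 Recombinant human tau K18 fragment […] carrying P301L, 15 uM unlabeled plus 0.24 uM Alexa 594-labeled, was fibrillized with 20 uM heparin in 100 mM sodium acetate pH 7 for 6 hr at 37 C; 30 uM ThT fluorescence read after 1 hr.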
# Tau fluor cs: counter-screen for tau fibril formation inhibitors; tau K18 P301L (four-repeat tau fragment) Alexa594 fluorescence, heparin fibrillization; Potency, µM (series often up to 57.7 µM), for inactives: at the top dose activity change, negative = decrease; 0.93% of 280,000 active; AID 1463; note: nearly all actives have a fitted effect of over 55% in size
#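 Human K18 P301L tau (15 uM unlabeled plus 0.24 uM Alexa 594-labeled, final) in 100 mM sodium acetate pH 7 was mixed with compound and 20 uM heparin and incubated 6 hr at 37 C.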
# GoLoco inh red: RGS12 GoLoco-Gai1 interaction inhibition | P63096 | Potency, µM (titrated, usually from 61.6 µM), without a hit: at the highest dose activity, negative = inhibition, actives largely listed as inhibitors | Gai1:RGS12 GoLoco peptide FP, rhodamine, 10 min | 0.44% of 230,000 active; active = well fitted inhibition curve with a large enough effect, not every such curve was filed as active; inactive = no such curve, though single readings can be large or run the other way; note: nearly all actives have a fitted effect of over 30% in size
# Target sequence (P63096 whole entry, looked up): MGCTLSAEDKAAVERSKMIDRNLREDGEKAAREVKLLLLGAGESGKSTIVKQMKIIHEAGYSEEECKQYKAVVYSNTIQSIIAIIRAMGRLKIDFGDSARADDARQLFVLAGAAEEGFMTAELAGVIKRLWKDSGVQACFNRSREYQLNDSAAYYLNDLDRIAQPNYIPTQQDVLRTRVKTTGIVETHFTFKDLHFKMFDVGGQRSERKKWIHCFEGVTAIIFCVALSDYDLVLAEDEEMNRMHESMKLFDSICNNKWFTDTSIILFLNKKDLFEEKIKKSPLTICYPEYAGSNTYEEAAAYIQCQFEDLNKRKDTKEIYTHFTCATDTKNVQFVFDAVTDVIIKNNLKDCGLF
# TR SRC2 fluor cs: Texas Red fluorescence interference in TRb-SRC2 counter-screen; TRb/SRC2 Texas Red total fluorescence interference; Potency, µM (top dose mostly 106 µM), inactives show at the top dose fluorescence change, negative = quenching; 0.29% of 280,000 active; active = well fitted curve in either direction with a large enough effect; inconclusive = small, poorly fitted or top-dose-only effect
#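 Human TRβ ligand-binding domain (0.6 uM) and Texas Red SRC2 peptide (20 nM) in Tris buffer with 1 uM T3 and 5% DMSO were incubated with pinned compound for 5 hr at ambient temperature. Total fluorescence was computed as S + 2P (555/632 nm).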
# Tau fibril FP: inhibitors of human tau fibril formation. 0.39% of 280,000 active. P10636. K18 P301L tau heparin fibrillization, Alexa594 FP, 6 h. Potency, µM (top dose mostly 57.7 µM), for inactives: top-dose activity, negative = inhibition, most hits filed as inhibitors. AID 1468; note: nearly all actives have a fitted effect of over 55% in size
#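 Compound effects on tau fibrillization are measured by Alexa 594 fluorescence polarization (ex 555, em 632 nm). K18 P301L tau is used at 15 uM with 0.24 uM labeled tracer, and 20 uM heparin induces aggregation over 6 hr at 37 C.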
# TRb-SRC2 inh: disrupts binding of human TR beta to SRC2; P10828; Potency, µM (titrated, usually from 106 µM), inactives show top-dose activity change, negative = inhibition, most hits filed as inhibitors; TRbeta-SRC2 peptide binding, fluorescence polarization; receptor liganded with 1 µM T3; 0.065% of 280,000 active;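 note: plate controls were bound peptide for no effect and peptide without receptor for full effect; nearly all actives have a fitted effect of over 50% in size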
#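 Decrease in fluorescence polarization of 20 nM Texas Red SRC2 coactivator peptide flagged inhibition of its binding to 0.6 uM TRb LBD; 1 uM T3 included, incubation 5 hr, ex 555/em 632 nm.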
# The depositor's hits bear a star; u = inconclusive; x = no result given; [ ] = remark or other dose. A selection: hits, their analogues and other compounds. The true share with any hit is near 3.2%. Unless noted, calls come from the whole dose curve; as a rule, active = well fitted curve in the direction sought with a large enough effect; inconclusive = small, poorly fitted or top-dose-only effect, or another doubt; inactive = no such curve, though single readings can be large; an effect the other way counts as inactive or inconclusive. Unless noted, % is set by controls: 0 for no effect and ±100 for the full control effect; potency is the fitted concentration of half-maximal effect.
SMILES,Tau fibril ThT,Tau fluor cs,GoLoco inh red,TR SRC2 fluor cs,Tau fibril FP,TRb-SRC2 inh
CC(C)c1cc2c(c(O)c1O)[C@@]1(C(=O)O)CCCC(C)(C)[C@@H]1CC2,14µM*,u,-10%,-1%,u,-5%
CCC(C)NC(=O)c1c(N)n(Cc2ccc3c(c2)OCO3)c2nc3ccccc3nc12 (stereo not drawn),20µM*,u,-10%,-3%,u,-28%
CC(C)(C)OOC(C)(C)c1ccc(C(C)(C)OOC(C)(C)C)cc1,x,x,x,-5%[201 µM],x,1%[201 µM]
C[C@@H]1O[C@H](OC2[C@@H](O)[C@H](O)C(O)[C@H](O)[C@H]2O)[C@@H](N)C[C@@H]1N=C(N)C(=O)O (stereo partly drawn),x,x,1%[14.2 µM],x,x,x
COP(=O)(OC)OC(Br)C(Cl)(Cl)Br (stereo not drawn),x,x,x,-10%[201 µM],x,-4%[201 µM]
O=[N+]([O-])c1ccc(N2CCCCC2)c2ncccc12,16µM*,u,-7%,-1%,-15%,12%
CCSCc1ccccc1OC(=O)NC,x,x,x,-2%[201 µM],x,-3%[201 µM]
C=CC(=O)NCO,x,x,x,-2%[5.17e+03 µM],x,-3%[5.17e+03 µM]
CC(C)c1cc2c(c(O)c1O)[C@]1(C(=O)O)CCCC(C)(C)C1CC2 (stereo partly drawn),28µM*,u,-9%,-2%,u,3%
C[C@]1(C(=O)O)CCC[C@]2(C)c3cc(O)ccc3CC[C@@H]12,-7%,-3%,2%,0%,1%,-3%
NS(=O)(=O)C(F)(F)C(F)(F)C(F)(F)C(F)(F)C(F)(F)C(F)(F)C(F)(F)C(F)(F)F,x,x,x,3%[201 µM],x,5%[201 µM]
CN1COCN(Cc2cnc(Cl)s2)/C1=N\[N+](=O)[O-],x,x,x,3%[201 µM],x,-1%[201 µM]
O=C1NC(=O)N(c2ccccc2)C(=O)/C1=C\c1ccc([N+](=O)[O-])s1,x,u,101%,-3%,u,9%
C=C1C(=O)O[C@@H]2C[C@@H](C)[C@H]3C=CC(=O)[C@]3(O)C[C@@H]12,16µM*,-4%,-1%,1%,u,-4%
Cn1ncnc2c(=O)n(C)c(=O)nc1-2,11µM*,-11%,-14%,-3%,u,u
CN1C(=O)C(=Cc2cc([N+](=O)[O-])ccc2N2CCCCC2)C(=O)N(C)C1=O,-11%,-6%,-12%,1%,-3%,-5%
CCOCn1c(-c2ccc(Cl)cc2)c(C#N)c(Br)c1C(F)(F)F,x,x,x,-4%[201 µM],x,2%[201 µM]
COc1ccc(OC)c(N2C(=O)NC(=O)/C(=C\c3ccc([N+](=O)[O-])s3)C2=O)c1,11µM*,u,193%,16%,u,u
CN1C(=O)C(=Cc2sc(=O)n(-c3ccccc3)c2N2CCCCC2)C(=O)N(C)C1=O,25µM*,-16%,-152%,-7%,-16%,6%
C/C=C(\C)C(=O)O[C@H]1C[C@@H](OC(C)=O)[C@@]2(C(=O)OC)CO[C@H]3[C@@H](O)[C@@](C)([C@]45O[C@@]4(C)[C@H]4C[C@@H]5O[C@@H]5OC=C[C@@]54O)[C@H]4[C@]1(CO[C@]4(O)C(=O)OC)[C@@H]32,x,x,x,-3%[201 µM],x,-2%[201 µM]
Cc1ccc(N2C(=O)NC(=O)/C(=C/C=C/c3ccco3)C2=O)cc1,14µM*,-12%,23%,22%,u,23%
CCS(=O)(=O)c1cccnc1S(=O)(=O)NC(=O)Nc1nc(OC)cc(OC)n1,x,x,x,-4%[201 µM],x,0%[201 µM]
CC(C)[C@@]1(NC(=O)[C@H]2CC3c4cccc5[nH]cc(c45)C[C@H]3N(C)C2)O[C@@]2(O)C3CCCN3C(=O)[C@@H](Cc3ccccc3)N2C1=O (stereo partly drawn),u,2.5µM*[quencher],12%,-3%,u,10%
C[n+]1ccc(-c2ccncc2)cc1,-1%,-3%,10µM*,0%,-1%,-9%
COC(=O)c1ccccc1S(=O)(=O)NC(=O)N(C)c1nc(C)nc(OC)n1,x,x,x,-1%[201 µM],x,2%[201 µM]
CC(C)c1ccc(N2C(=O)NC(=O)/C(=C/C=C/c3ccco3)C2=O)cc1,14µM*,-29%,126%,10%,14µM*,11%
CS(=O)(=O)NC(=O)c1cc(Oc2ccc(C(F)(F)F)cc2Cl)ccc1[N+](=O)[O-],x,x,x,-1%[201 µM],x,4%[201 µM]
